Fluor 339 460 = intrinsic fluorescence of library compounds, ex339/em460 – biochemical, MLSMR library, data from DPM-DC assay, artefact control, profiling panel | compound autofluorescence, ex339/em460 nm, NADH buffer; hits give high values; 1 = no-compound wells, NADH background | fluorescence fold increase at 10 µM | hit rate 5.5% among 65,000 | AID 709;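 active = at 10 µM, mean starting fluorescence two-fold or more over control wells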;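 also: signal is the first read of a kinetic run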
NADH enzymes = blocks coupling enzymes of NAD/NADH assays. IC50, µM (top dose mostly 10 µM). hit rate 0.02% among 65,000. AID 774. coupled PK/LDH NADH assays, four targets;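 active = single-dose screening hits from any of four coupled enzyme assays that gave an IC50 when retested across doses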;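 also: the DPM-DC format reads NADH fluorescence rather than 340 nm absorbance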
Abs 340nm = compound absorbs light at 340 nm; compound absorbance at 340 nm, fold over control; fold change at 10 µM; 65,000 tested, under 10 active; AID 708;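 active = at 10 µM dose, initial 340 nm absorbance at least 2 fold that of control wells; inactive = change under 2 fold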;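 also: initial absorbance extrapolated from kinetic A340 decline of NADH oxidation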
MK inhibit = blocks S. pneumoniae mevalonate kinase. purified MK, PK/LDH-coupled NADH absorbance 340 nm. inhibition, % at 10 µM. hit rate 0.48% among 65,000;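 active = ranked among the strongest by inhibition in the single 10 µM screen, a fixed top-ranked set picked for dose follow-up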
PMK inhibit = S. pneumoniae PMK inhibition; purified PMK, PK/LDH-coupled NADH absorbance 340 nm; inhibition, % at 10 µM; hit rate 0.49% among 65,000; AID 539;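 active = top-ranked compounds by inhibition in the single 10 µM screen, taking a fixed number of the strongest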
Spn DPM-DC inh = S. pneumoniae DPM-DC inhibition. purified DPM-DC, PK/LDH coupled NADH fluorescence. calls only at 10 µM. hit rate 0.49% among 65,000. AID 556;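 active = the 320 compounds with the highest percent inhibition in the single-dose primary screen, excluding strongly autofluorescent ones, cut at about 32% in these data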;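 also: kinetic rate of NADH fluorescence loss reporting ADP formed by the decarboxylase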
Hits are given with their value; – = inactive; · = no result shown; + = active, no number. The list is not random: actives were taken first. Their share in the collection is about 6.3%.

SMILES	Fluor 339 460	NADH enzymes	Abs 340nm	MK inhibit	PMK inhibit	Spn DPM-DC inh
CCOC(=O)N1CCN(C(=O)c2ccc3c(c2)N(CC)CCS3)CC1	2.04	–	–	–	–	·
COC(=O)c1c(N)n(-c2ccc(NC(C)=O)cc2)c2nc3ccccc3nc12	3.8	–	–	–	–	·
COc1ccc(-c2nc(N3CCCC3)nc3nn4c(C)cc(C)nc4c23)cc1	2.18	–	–	–	–	–
Cc1nc2c(c(=O)n1CCC(C)C)c1nc3ccccc3nc1n2Cc1ccc2c(c1)OCO2	–	–	–	–	–	–
COCCn1cnnc1SCC(=O)Nc1ccccc1C(=O)Nc1ccc2c(c1)OCO2	–	–	–	–	–	–
O=C(NCc1ccccc1)N(Cc1cc2cc3c(cc2[nH]c1=O)OCO3)CC1CCCO1 (configuration not stated)	3.66	–	–	–	–	·
CCOC(=O)c1c(C)[nH]c(C(=O)COC(=O)c2ccccc2NC(=O)c2ccco2)c1C	3.4	–	–	–	–	+
O=C(O)c1[nH]c2ccccc2c1NS(=O)(=O)Cc1ccccc1	2.4	–	–	–	–	–
Cc1sc2nc3ccc(N4CCCC4)nn3c(=O)c2c1C	2.1	–	–	–	–	·
COc1cccc(-c2nnc(Nc3nc4c(F)cccc4s3)o2)c1	4.87	–	–	–	–	·
CCN1C(=O)c2cccc3c(S(=O)(=O)NCc4ccco4)ccc1c23	2.3	–	–	–	–	–
COCc1cc(=O)n2c([nH]c3ccccc32)c1C#N	4.84	–	–	–	–	·
CCOC(=O)N1CCN(C(=O)CSCC(=O)Nc2nc(-c3ccc(Cl)s3)cs2)CC1	–	–	–	–	–	–
N#Cc1ccsc1NC(=O)COc1ccc(-c2nnco2)cc1	–	–	–	–	–	–
C/C(O)=c1/ccc2cccc3nc(C)nc1c23	3	–	–	–	–	–
O=C1NC(c2ccncc2)Nc2ccccc21 (configuration not stated)	2.5	–	–	–	–	–
Cc1ccc(-c2csc3nnc(SCC(=O)N4CCN(Cc5ccccc5)CC4)n23)cc1	–	–	–	–	–	–
Nc1c(C(=O)NCCN2CCOCC2)c2nc3ccccc3nc2n1-c1ccc2c(c1)OCO2	–	–	–	–	–	+
CCOCCCNc1ncnc2c1[nH]c1ccccc12	–	–	–	–	–	–
CCC1Sc2ccccc2N(CC(=O)NCCC(C)C)C1=O (configuration not stated)	–	–	–	–	–	–
Cc1ccc(-c2nc(-c3cccnc3)no2)cc1	–	–	–	–	–	–
Cc1nnc2sc(-c3ccncc3)nn12	–	–	–	–	–	–
O=C(CC1NC2CCCCC2NC1=O)Nc1cccc(C(F)(F)F)c1 (configuration not stated)	–	–	–	–	–	–
Cc1cc(C(=O)CSc2nnnn2-c2ccc(Cl)cc2)c(C)n1CC1CCCO1 (configuration not stated)	–	–	–	–	–	+
Cc1ccccc1Cc1c(C)nc2c(C(=O)N3CCN(Cc4ccc5c(c4)OCO5)CC3)cnn2c1C	2.26	–	–	–	–	+
SMILES	Fluor 339 460	NADH enzymes	Abs 340nm	MK inhibit	PMK inhibit	Spn DPM-DC inh
CC1CN(c2cc3nccnc3cc2F)CC(C)O1 (configuration not stated)	–	–	–	–	–	–
O=C(c1ccc(CSCc2ccccc2F)o1)N1CCN(c2ccc(N3CCOCC3)nn2)CC1	2.37	–	–	–	–	·
O=c1cc(-c2ccccc2)nc(N2CCN(Cc3ccc4c(c3)OCO4)CC2)[nH]1	–	–	–	–	–	–
COc1ccc(C)cc1S(=O)(=O)N(CC(N)=O)Cc1ccccc1	–	–	–	–	–	–
c1coc(CNc2ncnc3nc[nH]c23)c1	–	–	–	–	–	–
O=C(c1cc2c(s1)-c1ccccc1OC2)N1CCN(c2ccccn2)CC1	2.1	–	–	–	–	·
O=C(NCCCNC(=O)c1ccccn1)c1ccccn1	–	–	–	–	25.0	–
CCOC(=O)N1CCC(NC(=O)c2ccc3c(c2)sc2nc(-c4ccc(OC)cc4)cn23)CC1	3.5	–	–	–	–	–
Cc1nc2c(C(=O)N3CCCCC3)cnn2c(C)c1Cc1ccccc1F	3.18	–	–	–	–	–
CCOC(=O)C1CCN(S(=O)(=O)c2ccc(-c3nc4ccccc4s3)s2)CC1	2.17	–	–	–	–	–
O=C(c1noc2c1CCCC2)N1CCCCC1	–	–	–	–	–	+
O=C(CN1CCOCC1)Nc1c2c(nc3ccccc13)N(Cc1ccccc1)CC2	3.7	–	–	–	–	·
COc1cc(NC(=O)C2CCCCC2)c(OC)cc1NC(=O)CN1CCCCC1	–	–	–	–	–	–
CC1CN(C(=O)c2cc3c(s2)CCC3)CC(C)O1 (configuration not stated)	–	–	–	–	–	–
Cc1cc(N2CCOCC2)n2nc(C)c(-c3ccccc3)c2n1	–	–	–	–	–	–
Cc1ccc(-c2nnc3sc(-c4ccncc4)nn23)cc1	–	–	–	–	–	–
COC(=O)c1ccc2c(c1)N(C)CCS2	2.09	–	–	–	–	·
CCOc1ccc(-c2nc(CSCC(=O)NCCN3CCOCC3)c(C)o2)cc1	–	–	–	–	–	–
CCOC(=O)c1c(CN2CCN(CCO)CC2)n(C)c2cc(Br)c(OC)cc12	–	–	–	–	–	–
Cc1[nH]c2ccccc2c1-c1nc2ccccc2[nH]1	–	–	–	–	–	–
CCc1cc2c3c(c(=O)oc2cc1O)CCCC3	2.2	–	–	–	–	·
COC(=O)c1c(NC(=O)c2cccs2)sc2c1CCC(C)C2 (configuration not stated)	3.1	–	–	–	–	–
CCCCOc1ncnc2c1[nH]c1ccccc12	2.34	–	–	–	–	–
CC(C)CCNC(=O)CN(C(=O)CCC(=O)Nc1ccccn1)c1ccc2c(c1)OCO2	–	–	–	–	–	–
O=C(CCCC(=O)N(CC(=O)NC1CCCCC1)Cc1ccc2c(c1)OCO2)Nc1ccccn1	–	–	–	–	–	–
COc1ccc(-c2cc(-c3ccccc3)nc(N3CCCC3)n2)cc1OC	2.2	–	–	–	–	·
Cc1ccc(C)c(S(=O)(=O)NC(CC(C)C)C(=O)O)c1 (configuration not stated)	–	–	–	–	–	–
COc1ccc(C)cc1NC(=O)c1cc2c(C)nc3ccccc3c2o1	5	–	–	–	–	·
O=C(Nc1ccc2oc(-c3ccccc3)nc2c1)c1cccnc1	–	–	–	–	–	–
C=CCN(C(=O)CNC(=O)c1ccco1)C(C(=O)NC1CCCCC1)c1ccc(OC)cc1OC (configuration not stated)	–	–	–	–	–	–

Screening results: PubChem BioAssay, SRMLSC
